Data from PubChem BioAssay.
Active and inactive are the calls of the source. Unless noted, how the calls were made is not given here.

What was measured:
[1] = A549 cell viability effects, profiling panel, calcein-AM fluorescence, 48 h, basal (AID 1162); settings: higher = more signal; further: test concentration not given here
[2] = adipocyte viability effects, profiling panel, cell-based, 3T3-L1 adipocytes, calcein-AM fluorescence, 48 h, basal (AID 1163); settings: 3T3-L1 adipocytes viability, higher = more signal; further: test concentration not given here
[3] = HepG2 cell viability effects, profiling panel, calcein-AM fluorescence, 48 h, basal (AID 1164); settings: higher = more signal; further: test concentration not given here
[4] = MM1S cell viability effects, profiling panel, calcein-AM fluorescence, 48 h, basal (AID 1165); settings: higher = more signal;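 further: viability of MM1S multiple myeloma cells under basal unstimulated conditions; test concentration not given here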
[5] = basal RPMI8226 viability, no added stimulus, profiling panel, cell-based, calcein-AM fluorescence, 48 h, PK04 Diversity Set (AID 1166); settings: RPMI8226 myeloma viability, higher = more signal;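 further: cells grown under basal conditions without added stimulus; test concentration not given here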
[6] = basal HepG2 mitochondrial membrane potential changes, profiling panel, cell-based, JC-1 fluorescence, 24 h, 100 nL compound (AID 1167); settings: higher = more signal; further: test concentration not given here
[7] = basal 3T3-L1 adipocyte mitochondrial potential changes, profiling panel, cell-based, JC-1 fluorescence, 3T3-L1 adipocytes, 24 h, 100 nL compound (AID 1168); settings: JC-1 mitochondrial fluorescence, higher = more signal, called active from +8 up or from −8 down; further: test concentration not given here
[8] = basal RPMI8226 mitochondrial membrane potential changes, profiling panel, cell-based, JC-1 fluorescence, 24 h, 100 nL compound (AID 1169); settings: RPMI8226 myeloma, JC-1 mitochondrial potential fluorescence, higher = more signal; further: test concentration not given here
[9] = basal MM1S mitochondrial membrane potential changes, profiling panel, cell-based, JC-1 fluorescence, 24 h, 100 nL compound (AID 1170); settings: higher = more signal; further: test concentration not given here
[10] = A549 lung cancer cell viability effects, profiling panel, resazurin fluorescence, 24 h, PK04 Diversity Set (AID 1171); settings: higher = more signal, called active from +8 up or from −8 down; further: test concentration not given here
[11] = HepG2 liver cancer cell viability effects, profiling panel, resazurin fluorescence, 24 h, PK04 Diversity Set (AID 1172); settings: higher = more signal; further: test concentration not given here
[12] = basal S. cerevisiae growth modulation, no modifier, primary screen, OD600, strain BY4716, 24 h, basal condition (AID 1173); settings: OD600, 24 h, higher = more signal, called active from +8 up or from −8 down
[13] = MM1S myeloma cell viability, profiling panel, resazurin fluorescence, basal, 24 h, PK04 Diversity Set (AID 1174); settings: higher = more signal, called active from +8 up or from −8 down;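 further: MM1S multiple myeloma cell line; test concentration not given here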
[14] = molecular target: Dihydroorotate dehydrogenase (quinone), mitochondrial (Plasmodium falciparum (isolate 3D7)) (UniProt Q08210); test: PfDHODH enzyme inhibitors, primary screen, biochemical, C-terminal His tag, absorbance 600 nm (AID 1175); settings: DCIP absorbance 600 nm, higher = more signal, called active from +8 up or from −8 down;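 further: recombinant parasite enzyme with a five histidine tag at its C terminus; test concentration not given here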
Chain of Dihydroorotate dehydrogenase (quinone), mitochondrial (Plasmodium falciparum (isolate 3D7)) (Q08210 whole entry, looked up): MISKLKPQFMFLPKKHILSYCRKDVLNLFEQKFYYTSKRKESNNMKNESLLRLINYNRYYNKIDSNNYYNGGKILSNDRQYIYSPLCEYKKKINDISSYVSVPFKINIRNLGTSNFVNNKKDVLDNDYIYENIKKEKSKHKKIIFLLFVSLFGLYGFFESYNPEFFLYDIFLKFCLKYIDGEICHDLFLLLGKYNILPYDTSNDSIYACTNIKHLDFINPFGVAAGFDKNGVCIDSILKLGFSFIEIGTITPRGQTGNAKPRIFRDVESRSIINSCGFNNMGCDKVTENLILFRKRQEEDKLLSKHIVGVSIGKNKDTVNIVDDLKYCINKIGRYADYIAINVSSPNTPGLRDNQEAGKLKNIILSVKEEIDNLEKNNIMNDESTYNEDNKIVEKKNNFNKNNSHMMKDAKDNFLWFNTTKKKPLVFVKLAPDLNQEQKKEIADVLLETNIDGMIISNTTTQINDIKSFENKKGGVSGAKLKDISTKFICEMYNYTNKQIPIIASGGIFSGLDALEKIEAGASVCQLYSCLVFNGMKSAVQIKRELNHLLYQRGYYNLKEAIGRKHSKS

[15] = P. aeruginosa biofilm formation inhibitors, primary screen, strain PAO1, LB-PBS medium, absorbance 600 nm (AID 1176); further: test concentration not given here; settings: P. aeruginosa PAO1 growth/biofilm, A600, 12 h; higher = more signal
[16] = S. cerevisiae RM11-1a growth modifiers, primary screen, strain RM11-1a, OD600, basal, 24 h (AID 1177); settings: OD600, 24 h, higher = more signal, called active from +8 up or from −8 down;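 further: cultures grown under basal conditions with no added stressor; test concentration not given here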
[17] = E. coli acrAB mutant growth effects, primary screen, E. coli filamentation inducers, strain DRC39, OD650, 24 h (AID 1178); settings: higher = more signal, called active from +8 up or from −8 down;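 further: growth measured as culture turbidity by optical density at 650 nm; test concentration not given here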
[18] = E. coli acrAB mutant growth effects, primary screen, E. coli filamentation inducers, strain DRC39, OD650, 48 h (AID 1179);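 further: screen aims at cell division blockers that make cells filament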; settings: E. coli DRC39 delta-acrAB growth, higher = more signal, called active from +8 up or from −8 down
[19] = RPMI8226 myeloma cell viability, profiling panel, resazurin fluorescence, basal, 24 h, PK04 Diversity Set (AID 1180); settings: higher = more signal;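 further: RPMI8826 multiple myeloma cell line at 5000 cells per well; test concentration not given here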
[20] = molecular target: E3 ubiquitin-protein ligase XIAP (Homo sapiens) (UniProt P98170); test: XIAP binders, primary screen, biophysical, small-molecule microarray, fluorescence 635 nm (AID 1181); settings: small-molecule microarray binding, higher = more signal;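 further: score merges 667 nm emission and signal to noise over triplicate slides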
Chain of E3 ubiquitin-protein ligase XIAP (Homo sapiens) (P98170 whole entry, looked up): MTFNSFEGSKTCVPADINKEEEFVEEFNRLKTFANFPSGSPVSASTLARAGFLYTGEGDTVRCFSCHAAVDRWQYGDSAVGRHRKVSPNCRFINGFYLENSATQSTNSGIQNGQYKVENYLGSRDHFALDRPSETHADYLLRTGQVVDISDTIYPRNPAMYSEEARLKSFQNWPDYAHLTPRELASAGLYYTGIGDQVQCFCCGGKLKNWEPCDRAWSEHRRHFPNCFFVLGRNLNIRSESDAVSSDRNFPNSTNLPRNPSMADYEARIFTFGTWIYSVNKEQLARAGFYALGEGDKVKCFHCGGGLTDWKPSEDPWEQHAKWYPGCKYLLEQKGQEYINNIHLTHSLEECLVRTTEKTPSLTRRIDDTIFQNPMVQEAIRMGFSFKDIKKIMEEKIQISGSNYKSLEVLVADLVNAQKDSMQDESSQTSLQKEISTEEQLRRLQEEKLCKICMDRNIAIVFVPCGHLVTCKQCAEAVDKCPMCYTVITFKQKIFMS

Row | SMILES | z-score [1] | z-score [2] | z-score [3] | z-score [4] | z-score [5] | z-score [6] | z-score [7] | z-score [8] | z-score [9] | z-score [10] | z-score [11] | z-score [12] | z-score [13] | composite z-score [14] | z-score [15] | z-score [16] | z-score [17] | z-score [18] | z-score [19] | composite z-score [20]
1 | CC[C@@H]1[C@@H]2C3C(=O)N(CC)C(=O)C3CC(=O)[C@@H]2[C@H](c2ccc(C)cc2)N1S(=O)(=O)c1ccc(C)cc1 (stereo not given in full) | 0.63 | 0.552 | 0.769 | -0.639 | -1.6 | 0.601 | 0.0417 (inactive) | -0.227 | -1.59 | -0.195 (inactive) | -0.107 | -1.67 (inactive) | -1.27 (inactive) | -0.415 (inactive) | 0.409 (inactive) | -1.13 (inactive) | 0.694 (inactive) | 1.26 (inactive) | 0.887 | -0.0962
2 | C=CC[C@@]1(C(=O)NCC(O)CO)N=C(c2ccc(OCCCO)cc2)O[C@@H]1c1ccccc1 (stereo not given in full) | 0.183 | 1.07 | -0.412 | 0.281 | -0.561 | -0.152 | 0.622 (inactive) | 0.49 | 1.18 | 0.295 (inactive) | 0.483 | -2.05 (inactive) | 0.552 (inactive) | 0.358 (inactive) | -0.223 (inactive) | -0.108 (inactive) | 2.08 (inactive) | 0.196 (inactive) | 0.934 | -0.0374
3 | C=C(CCCC)/C(=C/C[C@H](OC(=O)c1ccncc1)c1ccc(CO)o1)c1cc(C(=O)OC)ccc1OC | -0.705 | -0.0954 | -0.677 | -3.18 | -1.04 | -0.132 | -0.991 (inactive) | -0.375 | -0.207 | -0.401 (inactive) | -0.673 | -0.756 (inactive) | -2.13 (inactive) | -3.99 (inactive) | 0.898 (inactive) | -0.145 (inactive) | -0.861 (inactive) | -0.528 (inactive) | -0.963 | 0.0537
4 | CCCC=C(CCC)[C@@H](NS(=O)(=O)CC)c1ccccc1 | -2.33 | -0.924 | -1.71 | -2.83 | -3.64 | -2.68 | -0.517 (inactive) | -0.889 | -0.177 | 0.677 (inactive) | 0.281 | 1.32 (inactive) | -0.364 (inactive) | -0.317 (inactive) | 0.302 (inactive) | 0.462 (inactive) | -1.1 (inactive) | -0.0887 (inactive) | -0.745 | 0.23
5 | CCCC[C@H]1OB(O)C[C@H]2C1=C(COc1ccccc1)Cn1c(=O)n(-c3ccccc3)c(=O)n12 | -0.428 | 0.75 | -0.561 | -0.206 | -1.28 | -2.12 | 0.16 (inactive) | 0.268 | -0.958 | -0.412 (inactive) | -0.0243 | -6.02 (inactive) | -0.0638 (inactive) | -2.51 (inactive) | 0.294 (inactive) | 0.458 (inactive) | 0.232 (inactive) | 0.0306 (inactive) | -0.0851 | -0.327
6 | CN1C(=O)C2C=CC(C(O)COCc3ccccc3)N(Nc3ccccc3)C2C1=O (stereo not given) | -0.115 | -1.24 | -0.465 | 0.225 | 0.192 | -1.05 | 0.0756 (inactive) | -0.0145 | -0.178 | 0.105 (inactive) | 0.425 | -0.396 (inactive) | -0.825 (inactive) | -0.284 (inactive) | -0.0346 (inactive) | 0.328 (inactive) | -0.925 (inactive) | 0.0813 (inactive) | 0.182 | 0.267
7 | COC(=O)[C@@]1(Cc2ccc(F)cc2)[C@@H]2[C@@H](CC(=O)[C@H]2CC(=O)C(=O)N2CCCC2)CN1C(=O)c1ccccc1 | -0.974 | -0.0508 | -0.191 | -2 | -1.73 | 0.129 | -1.52 (inactive) | -0.96 | -1.25 | -0.919 (inactive) | -0.572 | 0.508 (inactive) | -1.78 (inactive) | -0.238 (inactive) | 1.03 (inactive) | 0.23 (inactive) | -1.25 (inactive) | -0.212 (inactive) | -3.35 | -0.0553
8 | O=C1OCC=C[C@H]2OC34C=CCN(CCN5CCOCC5)C(=O)[C@H]3N(CCCCCO)C(=O)[C@@H]4[C@@H]12 (stereo not given in full) | 0.348 | 0.277 | -0.36 | 0.148 | 0.182 | -0.539 | 0.379 (inactive) | 0.205 | 0.802 | -0.536 (inactive) | -0.267 | -0.654 (inactive) | -1.12 (inactive) | 0.31 (inactive) | -0.525 (inactive) | 0.105 (inactive) | -1.18 (inactive) | -1.37 (inactive) | -0.82 | 0.11
